The record followed here is publication PMC7862700, “An all-to-all approach to the identification of sequence-specific readers for epigenetic DNA modifications on cytosine”.

Common to all, as to experiment: DAPPL (digital affinity profiling via proximity ligation, sequencing); 10 mM Tris-HCl pH 7.5, 50 mM NaCl, 1 mM DTT, 4% glycerol, room temperature, 30 min; GST-TFs on glutathione beads, 16-mer random dsDNA library, 0.1% formaldehyde crosslink after washing; high values mean tight binding
The target of one experiment is T1, FLI1 (Homo sapiens, UniProt Q01543 1-452).
T1 sequence: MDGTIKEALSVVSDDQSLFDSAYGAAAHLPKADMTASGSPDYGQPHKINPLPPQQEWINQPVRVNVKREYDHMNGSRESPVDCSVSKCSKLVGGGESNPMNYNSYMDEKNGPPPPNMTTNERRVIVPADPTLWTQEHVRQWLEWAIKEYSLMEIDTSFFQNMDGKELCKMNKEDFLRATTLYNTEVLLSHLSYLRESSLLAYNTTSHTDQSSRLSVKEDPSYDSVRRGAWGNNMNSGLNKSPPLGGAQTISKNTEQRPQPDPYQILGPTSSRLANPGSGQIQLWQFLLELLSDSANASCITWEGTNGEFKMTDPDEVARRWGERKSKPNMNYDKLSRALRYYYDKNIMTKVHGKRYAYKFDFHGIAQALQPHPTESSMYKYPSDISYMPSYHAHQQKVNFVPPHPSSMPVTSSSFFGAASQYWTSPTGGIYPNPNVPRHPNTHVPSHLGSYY
The following applies: protein: recombinant; tags: N-terminal GST; dsDNA, one strand shown. An outline of the steps: (§1)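 Sequencing on an Illumina NextSeq500 followed washing, crosslinking with 0.1% formaldehyde, proximity ligation (BsaI/T4 ligase, 1 h, 37 °C) and PCR amplification of pools that had been incubated for 30 min at room temperature with 200 nmole of a random double-stranded 16-mer DNA library in Tris/NaCl/DTT/glycerol buffer. Each pool held DNA-barcoded human transcription factors, expressed in yeast as GST fusions and captured on glutathione beads, plus a tag-only sample. Binding signal is a hexamer's read frequency for a factor divided by its frequency in the tag-only sample.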

The next experiment deals with T2, ELK1 (Homo sapiens, UniProt P19419 1-428).
T2 sequence: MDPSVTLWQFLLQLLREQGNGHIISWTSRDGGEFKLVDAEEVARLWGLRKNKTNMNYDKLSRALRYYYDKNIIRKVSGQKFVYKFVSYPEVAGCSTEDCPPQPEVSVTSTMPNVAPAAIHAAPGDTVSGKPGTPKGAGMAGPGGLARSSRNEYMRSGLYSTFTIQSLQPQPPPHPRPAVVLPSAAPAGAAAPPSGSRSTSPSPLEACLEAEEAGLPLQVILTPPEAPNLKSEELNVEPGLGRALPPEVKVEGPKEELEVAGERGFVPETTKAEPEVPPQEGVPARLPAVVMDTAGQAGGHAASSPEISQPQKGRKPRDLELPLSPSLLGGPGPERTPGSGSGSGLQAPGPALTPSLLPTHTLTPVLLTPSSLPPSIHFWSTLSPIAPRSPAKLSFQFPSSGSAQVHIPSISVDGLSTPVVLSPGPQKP
The following applies: protein: recombinant; tags: N-terminal GST; dsDNA, one strand shown. An outline of the steps: as §1

In the next experiment the target is T3, GABPA (Homo sapiens, UniProt Q06546 1-454).
T3 sequence: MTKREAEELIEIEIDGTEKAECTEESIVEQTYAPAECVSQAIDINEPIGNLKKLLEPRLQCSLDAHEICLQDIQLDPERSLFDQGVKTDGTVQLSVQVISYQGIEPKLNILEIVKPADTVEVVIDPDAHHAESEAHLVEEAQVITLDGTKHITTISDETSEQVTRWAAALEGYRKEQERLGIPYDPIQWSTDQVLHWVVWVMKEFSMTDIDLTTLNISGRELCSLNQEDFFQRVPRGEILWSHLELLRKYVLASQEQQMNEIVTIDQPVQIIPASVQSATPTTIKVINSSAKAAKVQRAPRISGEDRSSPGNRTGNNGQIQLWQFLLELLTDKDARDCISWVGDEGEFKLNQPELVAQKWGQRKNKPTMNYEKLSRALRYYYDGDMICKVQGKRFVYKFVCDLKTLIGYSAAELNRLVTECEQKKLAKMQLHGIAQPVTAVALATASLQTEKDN
Conditions: protein: recombinant; tags: N-terminal GST; dsDNA, one strand shown. An outline of the steps:
as §1

The target of the next experiment is T4, ERG (Homo sapiens, UniProt P11308 1-479).
T4 sequence: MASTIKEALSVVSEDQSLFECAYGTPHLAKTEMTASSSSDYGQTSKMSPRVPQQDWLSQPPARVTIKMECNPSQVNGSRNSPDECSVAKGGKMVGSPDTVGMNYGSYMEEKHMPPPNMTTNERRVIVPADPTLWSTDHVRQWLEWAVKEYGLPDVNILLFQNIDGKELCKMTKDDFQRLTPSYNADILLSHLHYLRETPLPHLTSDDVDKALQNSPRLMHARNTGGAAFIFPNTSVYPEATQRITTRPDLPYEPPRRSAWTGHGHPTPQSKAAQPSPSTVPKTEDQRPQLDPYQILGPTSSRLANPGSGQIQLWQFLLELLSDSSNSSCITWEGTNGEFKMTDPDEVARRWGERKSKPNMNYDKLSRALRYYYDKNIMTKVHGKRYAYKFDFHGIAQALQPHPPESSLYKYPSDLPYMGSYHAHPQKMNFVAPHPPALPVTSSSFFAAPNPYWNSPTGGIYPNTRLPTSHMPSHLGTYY
The following applies: protein: recombinant; tags: N-terminal GST; dsDNA, one strand shown. An outline of the steps: as §1

The target of the next experiment is ELF1 (Homo sapiens, UniProt P32519 1-619). Conditions: protein: recombinant; tags: N-terminal GST; dsDNA, one strand shown. An outline of the steps: as §1
ELF1, sequence (P32519 whole entry): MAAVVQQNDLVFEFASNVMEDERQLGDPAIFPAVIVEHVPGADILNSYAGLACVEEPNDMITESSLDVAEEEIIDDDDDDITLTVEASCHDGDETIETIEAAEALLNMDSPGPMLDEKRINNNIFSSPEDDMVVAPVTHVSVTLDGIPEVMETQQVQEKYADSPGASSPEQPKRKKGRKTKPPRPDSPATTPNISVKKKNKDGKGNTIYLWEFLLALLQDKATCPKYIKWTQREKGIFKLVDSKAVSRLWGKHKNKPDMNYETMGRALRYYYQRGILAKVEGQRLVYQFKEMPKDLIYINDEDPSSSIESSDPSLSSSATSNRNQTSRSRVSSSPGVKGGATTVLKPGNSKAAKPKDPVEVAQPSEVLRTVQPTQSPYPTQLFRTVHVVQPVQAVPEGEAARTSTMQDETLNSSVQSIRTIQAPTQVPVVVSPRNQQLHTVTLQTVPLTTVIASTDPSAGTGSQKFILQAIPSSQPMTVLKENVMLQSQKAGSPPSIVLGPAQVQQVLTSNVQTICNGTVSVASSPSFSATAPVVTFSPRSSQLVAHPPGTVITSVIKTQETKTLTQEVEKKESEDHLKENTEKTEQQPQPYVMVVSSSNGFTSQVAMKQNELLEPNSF
Another experiment concerns the target T5, EHF (Homo sapiens, UniProt Q9NZC4 1-300).
T5 sequence: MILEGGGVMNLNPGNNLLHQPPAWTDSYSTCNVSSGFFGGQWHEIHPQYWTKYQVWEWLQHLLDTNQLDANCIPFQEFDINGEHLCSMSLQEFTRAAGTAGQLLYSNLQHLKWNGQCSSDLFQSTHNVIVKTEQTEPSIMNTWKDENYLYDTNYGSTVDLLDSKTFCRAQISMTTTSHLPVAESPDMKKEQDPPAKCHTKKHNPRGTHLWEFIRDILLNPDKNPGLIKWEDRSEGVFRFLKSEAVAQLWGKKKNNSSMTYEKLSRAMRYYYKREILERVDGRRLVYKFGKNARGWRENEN
The following applies: protein: recombinant; tags: N-terminal GST; dsDNA, one strand shown. An outline of the steps: as §1

A further experiment has as its target SPI1 (Homo sapiens, UniProt P17947 1-270). Conditions: protein: recombinant; tags: N-terminal GST; dsDNA, one strand shown. An outline of the steps: as §1
The target of another experiment is SPIB (Homo sapiens, UniProt Q01892 1-262). The following applies: protein: recombinant; tags: N-terminal GST; dsDNA, one strand shown. An outline of the steps:
as §1

For another experiment, the target named is T6, ELK3 (Homo sapiens, UniProt P41970 1-407).
T6 sequence: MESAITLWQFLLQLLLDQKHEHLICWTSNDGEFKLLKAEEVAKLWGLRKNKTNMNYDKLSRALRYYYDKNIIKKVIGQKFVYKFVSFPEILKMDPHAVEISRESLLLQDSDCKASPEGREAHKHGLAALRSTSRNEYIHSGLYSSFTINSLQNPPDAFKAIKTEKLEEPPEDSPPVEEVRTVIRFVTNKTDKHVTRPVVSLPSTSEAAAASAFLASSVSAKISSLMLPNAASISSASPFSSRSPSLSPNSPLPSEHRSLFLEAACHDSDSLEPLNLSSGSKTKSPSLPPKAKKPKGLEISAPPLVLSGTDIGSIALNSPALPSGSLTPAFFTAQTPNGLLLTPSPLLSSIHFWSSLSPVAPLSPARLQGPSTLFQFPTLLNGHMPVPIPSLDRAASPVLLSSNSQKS
The following applies: protein: recombinant; tags: N-terminal GST; dsDNA, one strand shown. An outline of the steps:
as §1

A further experiment addresses T7, FEV (Homo sapiens, UniProt Q99581 1-238).
T7 sequence: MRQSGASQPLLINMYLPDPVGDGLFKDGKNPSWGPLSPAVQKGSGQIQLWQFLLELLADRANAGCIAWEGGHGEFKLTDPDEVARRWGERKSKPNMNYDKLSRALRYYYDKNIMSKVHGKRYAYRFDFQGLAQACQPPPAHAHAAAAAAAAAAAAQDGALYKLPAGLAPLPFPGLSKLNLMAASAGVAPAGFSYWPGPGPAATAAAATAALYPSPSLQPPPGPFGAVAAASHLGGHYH
Conditions: protein: recombinant; tags: N-terminal GST; dsDNA, one strand shown. An outline of the steps:
as §1

A further experiment concerns the target ETV5 (Homo sapiens, UniProt P41161 1-510). The following applies: protein: recombinant; tags: N-terminal GST; dsDNA, one strand shown. An outline of the steps: as §1
A further experiment deals with HSF1 (Homo sapiens, UniProt Q00613 1-529). Conditions: protein: recombinant; tags: N-terminal GST; chain copies: 3; dsDNA, one strand shown. An outline of the steps:
as §1

In another experiment the target is T8, SPIC (Homo sapiens, UniProt Q8N5J4 1-248).
T8 sequence: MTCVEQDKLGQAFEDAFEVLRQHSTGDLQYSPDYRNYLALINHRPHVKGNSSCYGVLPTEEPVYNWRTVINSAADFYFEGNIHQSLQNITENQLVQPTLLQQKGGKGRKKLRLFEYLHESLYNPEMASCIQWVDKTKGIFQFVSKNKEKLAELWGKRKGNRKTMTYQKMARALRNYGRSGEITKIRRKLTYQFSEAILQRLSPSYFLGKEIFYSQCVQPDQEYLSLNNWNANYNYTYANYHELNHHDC
The following applies: protein: recombinant; tags: N-terminal GST; dsDNA, one strand shown. An outline of the steps:
as §1

The target of the next experiment is ELF4 (Homo sapiens, UniProt Q99607 1-663). The following applies: protein: recombinant; tags: N-terminal GST; dsDNA, one strand shown. An outline of the steps:
as §1

The next experiment addresses T9, ELK4 (Homo sapiens, UniProt P28324-2 1-405).
T9 sequence: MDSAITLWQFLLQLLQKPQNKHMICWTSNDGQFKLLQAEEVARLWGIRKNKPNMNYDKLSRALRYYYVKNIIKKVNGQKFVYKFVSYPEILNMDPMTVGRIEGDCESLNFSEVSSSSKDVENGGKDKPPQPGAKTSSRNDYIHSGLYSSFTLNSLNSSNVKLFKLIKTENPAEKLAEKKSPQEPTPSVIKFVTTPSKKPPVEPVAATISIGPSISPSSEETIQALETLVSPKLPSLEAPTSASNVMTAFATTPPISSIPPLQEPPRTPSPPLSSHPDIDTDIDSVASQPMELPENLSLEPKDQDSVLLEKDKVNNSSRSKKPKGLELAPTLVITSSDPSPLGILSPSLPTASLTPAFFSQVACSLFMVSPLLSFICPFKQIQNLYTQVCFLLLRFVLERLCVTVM
The following applies: protein: recombinant; tags: N-terminal GST; dsDNA, one strand shown. An outline of the steps:
as §1

The target in a further experiment is T10, ETV2 (Homo sapiens, UniProt O00321 1-342).
T10 sequence: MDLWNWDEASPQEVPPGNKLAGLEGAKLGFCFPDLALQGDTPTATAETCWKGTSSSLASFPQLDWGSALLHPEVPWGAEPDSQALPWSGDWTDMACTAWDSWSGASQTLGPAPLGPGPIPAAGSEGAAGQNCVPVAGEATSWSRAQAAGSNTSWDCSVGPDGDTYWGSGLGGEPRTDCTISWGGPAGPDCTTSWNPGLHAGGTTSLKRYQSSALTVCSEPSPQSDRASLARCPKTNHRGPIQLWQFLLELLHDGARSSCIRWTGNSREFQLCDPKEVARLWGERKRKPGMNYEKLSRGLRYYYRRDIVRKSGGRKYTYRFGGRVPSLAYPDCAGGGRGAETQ
Conditions: protein: recombinant; tags: N-terminal GST; dsDNA, one strand shown. An outline of the steps: as §1

Another experiment addresses T11, ELF3 (Homo sapiens, UniProt P78545 1-371).
T11 sequence: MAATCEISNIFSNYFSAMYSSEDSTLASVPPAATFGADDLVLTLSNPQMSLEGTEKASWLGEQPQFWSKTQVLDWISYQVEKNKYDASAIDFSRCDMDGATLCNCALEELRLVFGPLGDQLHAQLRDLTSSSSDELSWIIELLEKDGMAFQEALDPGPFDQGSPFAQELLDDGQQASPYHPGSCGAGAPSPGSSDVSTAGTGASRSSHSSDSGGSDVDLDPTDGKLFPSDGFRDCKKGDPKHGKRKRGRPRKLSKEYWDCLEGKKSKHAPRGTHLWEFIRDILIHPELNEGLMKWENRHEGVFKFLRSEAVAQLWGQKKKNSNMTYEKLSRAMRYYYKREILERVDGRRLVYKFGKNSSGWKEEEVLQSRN
The following applies: protein: recombinant; tags: N-terminal GST; dsDNA, one strand shown. An outline of the steps:
as §1

The target in the next experiment is ETV1 (Homo sapiens, UniProt P50549 1-477). Conditions: protein: recombinant; tags: N-terminal GST; dsDNA, one strand shown. An outline of the steps:
as §1

ETV5, sequence (P41161 whole entry): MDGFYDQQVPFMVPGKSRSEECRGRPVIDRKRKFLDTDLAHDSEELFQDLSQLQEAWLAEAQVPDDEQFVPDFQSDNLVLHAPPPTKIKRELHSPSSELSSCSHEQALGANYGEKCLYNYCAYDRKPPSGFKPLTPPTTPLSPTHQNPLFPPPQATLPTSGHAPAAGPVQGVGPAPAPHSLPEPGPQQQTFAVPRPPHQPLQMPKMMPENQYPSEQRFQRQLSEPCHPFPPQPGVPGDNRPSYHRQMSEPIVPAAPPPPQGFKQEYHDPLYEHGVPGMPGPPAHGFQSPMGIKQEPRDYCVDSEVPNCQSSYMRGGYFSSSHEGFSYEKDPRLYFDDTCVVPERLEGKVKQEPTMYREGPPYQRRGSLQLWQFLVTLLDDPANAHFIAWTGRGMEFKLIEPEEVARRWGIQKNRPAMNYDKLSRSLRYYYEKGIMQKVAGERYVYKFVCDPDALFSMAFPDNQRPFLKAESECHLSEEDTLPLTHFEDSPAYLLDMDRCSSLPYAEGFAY
SPIB, sequence (Q01892 whole entry): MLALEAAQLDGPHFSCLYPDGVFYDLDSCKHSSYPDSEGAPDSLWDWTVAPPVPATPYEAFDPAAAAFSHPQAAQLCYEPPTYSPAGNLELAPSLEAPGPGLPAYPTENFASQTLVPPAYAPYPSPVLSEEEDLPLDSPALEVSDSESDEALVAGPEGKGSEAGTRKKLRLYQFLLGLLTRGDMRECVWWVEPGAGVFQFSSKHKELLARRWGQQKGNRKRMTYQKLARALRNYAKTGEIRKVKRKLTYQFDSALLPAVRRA
ELF4, sequence (Q99607 whole entry): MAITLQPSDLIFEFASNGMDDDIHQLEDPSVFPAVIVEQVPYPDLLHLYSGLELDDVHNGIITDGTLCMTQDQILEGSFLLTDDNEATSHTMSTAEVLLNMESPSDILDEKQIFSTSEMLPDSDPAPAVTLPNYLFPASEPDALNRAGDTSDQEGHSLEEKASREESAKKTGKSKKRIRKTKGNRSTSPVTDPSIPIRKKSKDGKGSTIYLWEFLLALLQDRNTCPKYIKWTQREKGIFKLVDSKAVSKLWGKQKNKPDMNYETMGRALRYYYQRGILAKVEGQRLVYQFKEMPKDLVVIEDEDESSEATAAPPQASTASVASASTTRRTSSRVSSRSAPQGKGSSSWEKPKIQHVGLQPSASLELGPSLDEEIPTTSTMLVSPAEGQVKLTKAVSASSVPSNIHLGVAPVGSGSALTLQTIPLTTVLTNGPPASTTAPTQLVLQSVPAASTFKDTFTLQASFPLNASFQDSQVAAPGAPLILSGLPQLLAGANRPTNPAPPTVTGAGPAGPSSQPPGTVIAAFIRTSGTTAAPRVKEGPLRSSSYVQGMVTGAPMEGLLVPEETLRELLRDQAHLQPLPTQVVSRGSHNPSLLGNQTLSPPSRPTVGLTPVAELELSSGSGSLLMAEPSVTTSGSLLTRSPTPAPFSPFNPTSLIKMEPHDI
ETV1, sequence (P50549 whole entry): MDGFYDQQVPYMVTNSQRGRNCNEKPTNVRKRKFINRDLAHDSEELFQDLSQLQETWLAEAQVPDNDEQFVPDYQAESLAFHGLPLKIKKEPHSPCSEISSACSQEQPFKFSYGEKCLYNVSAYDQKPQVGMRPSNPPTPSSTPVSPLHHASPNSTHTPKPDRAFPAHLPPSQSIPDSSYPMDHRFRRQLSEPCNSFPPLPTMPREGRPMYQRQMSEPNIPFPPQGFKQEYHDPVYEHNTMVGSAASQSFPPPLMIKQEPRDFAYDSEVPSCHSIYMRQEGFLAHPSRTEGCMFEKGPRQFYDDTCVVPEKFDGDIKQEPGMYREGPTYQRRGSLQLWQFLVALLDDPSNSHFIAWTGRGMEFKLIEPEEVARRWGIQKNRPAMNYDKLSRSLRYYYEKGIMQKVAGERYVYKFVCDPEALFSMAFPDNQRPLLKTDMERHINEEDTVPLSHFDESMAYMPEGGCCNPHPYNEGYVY
HSF1, sequence (Q00613 whole entry): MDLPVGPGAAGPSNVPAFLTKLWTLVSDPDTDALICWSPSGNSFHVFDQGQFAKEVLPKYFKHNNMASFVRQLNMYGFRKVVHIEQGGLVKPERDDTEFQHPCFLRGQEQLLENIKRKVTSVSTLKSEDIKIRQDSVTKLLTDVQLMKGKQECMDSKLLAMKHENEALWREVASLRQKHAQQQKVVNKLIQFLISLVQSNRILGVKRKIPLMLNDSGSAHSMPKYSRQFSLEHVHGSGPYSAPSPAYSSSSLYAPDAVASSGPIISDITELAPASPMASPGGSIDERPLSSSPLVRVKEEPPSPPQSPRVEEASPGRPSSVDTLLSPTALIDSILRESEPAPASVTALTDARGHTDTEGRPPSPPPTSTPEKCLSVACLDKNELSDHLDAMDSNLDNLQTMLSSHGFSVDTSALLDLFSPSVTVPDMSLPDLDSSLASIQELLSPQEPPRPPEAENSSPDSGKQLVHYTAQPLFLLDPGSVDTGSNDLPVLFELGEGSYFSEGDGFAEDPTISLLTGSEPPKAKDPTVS

Turning to GAAACA, the binding signal with FLI1 is 1.38 fold enrichment (6-mer frequency, TF over GST control); with ELK1, 1.4 fold enrichment (6-mer frequency, TF over GST control); in the experiment with GABPA, 1.22 fold enrichment (6-mer frequency, TF over GST control); with ERG, 1.32 fold enrichment (6-mer frequency, TF over GST control); with ELF1 it was 1.35 fold enrichment (6-mer frequency, TF over GST control); in the experiment with EHF, 1.45 fold enrichment (6-mer frequency, TF over GST control). Moreover, the binding signal with SPI1 is 1.3 fold enrichment (6-mer frequency, TF over GST control); with SPIB it was 1.36 fold enrichment (6-mer frequency, TF over GST control); in the experiment with ELK3, 1.38 fold enrichment (6-mer frequency, TF over GST control); with FEV it was 1.33 fold enrichment (6-mer frequency, TF over GST control); with ETV5, 1.46 fold enrichment (6-mer frequency, TF over GST control); with HSF1, 1.22 fold enrichment (6-mer frequency, TF over GST control). For the same sequence, the binding signal with SPIC is 1.38 fold enrichment (6-mer frequency, TF over GST control); with ELF4 it was 1.3 fold enrichment (6-mer frequency, TF over GST control); with ELK4, 1.22 fold enrichment (6-mer frequency, TF over GST control); with ETV2 it was 1.44 fold enrichment (6-mer frequency, TF over GST control); with ELF3 it was 1.52 fold enrichment (6-mer frequency, TF over GST control); with ETV1, 1.26 fold enrichment (6-mer frequency, TF over GST control).
